Laboratory results: PubChem BioAssay AID504408 (Broad Institute, 2011)
Hit rate of the full screen: of about 300,000 compounds, about 5,200 (1.7%) were called active. Shown is part of a subset that was picked to be rich in actives. A number with no mark means an inactive call.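 The calls were made as follows: active = mean replicate activation of at least 50% with a set share of replicates each reaching 50%; inconclusive = only one of those two conditions met; inactive = mean below 50% and too few replicates reaching it.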

test: HSF-1 activators, primary screen, NIH3T3-HGL cells, MG132 stress, luminescence, single point (AID 504408); details: NIH3T3-HGL HSF-1 luciferase reporter, MG132, 8 h; at 9 µM; stronger effect = higher value; 100% = twice DMSO control signal;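 also: 0% = median of the neutral control wells and 100% = twice that signal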

SMILES | activation
Cc1ccccc1CSCC(=O)NC(=O)NC(C)(C)C | 5.08%
COc1cc(-c2nnc(NC(=O)C3=COCCO3)o2)cc(OC)c1OC | -3.05%
O=[N+]([O-])c1c(NCCO)cc(Sc2nc3ccccc3s2)c2nonc12 | 229% (active)
Cc1ccccc1-n1nnc2c(=O)oc3ccccc3c21 | 105% (active)
CCOc1cccc(/C=C/c2ccc3ccccc3n2)c1OC(C)=O | 132% (active)
COc1ccc(-c2csc(Nc3ccccn3)n2)cc1 | 57.4% (active)
Fc1ccc(-c2csc(-c3ccc(C4SCCS4)cc3)n2)cc1F | 23.4%
COc1ccc(C(=O)OCC(=O)c2ccc(Cl)s2)c(OC)c1OC | 3.84%
CCC(=O)/C(=C(/O)c1ccccc1)c1nc2ccccc2[nH]1 | 4.66%
CCOC(=O)c1cc(NC(=O)c2cccnc2)ccn1 | -78.8%
O=C(COC(=O)c1ccccc1Br)Nc1nnc(-c2ccccc2)o1 | -10.6%
O=C(NCCCNc1ccc([N+](=O)[O-])cc1Cl)c1ccccc1F | -9.78%
c1c2c(cc3sc(N4CCCCC4)nc13)OCCO2 | -56.8%
Cc1ccccc1N1CC(C(=O)Nc2ccc(S(=O)(=O)N3CCCC3)cc2)CC1=O (configuration not stated) | 9.12%
CC(/C=N/NC(=O)c1ccncc1)=C\c1ccco1 | 27.6%
O=S(=O)(c1ccccc1)N1CCC(c2ccccc2)CC1 | -26.8%
CCCCn1c(N)c(N(CCC(C)C)C(=O)CC2OC(=O)c3ccccc32)c(=O)[nH]c1=O (configuration not stated) | -3.07%
COC(=O)c1sc(NC(=O)c2csc3c2CCCC3)nc1C | 30.2%
O=C(Nc1ccccc1N1CCOCC1)c1csc2c1CCCC2 | 6.54%
CCCCCC(=O)N1CCN(S(=O)(=O)c2ccc3c(c2)OCCCO3)CC1 | -14%
O=C(CSc1ccc(-c2ccc(-n3cccn3)cc2)nn1)Nc1ccc([N+](=O)[O-])cc1 | 8.59%

SMILES | activation
Nc1ccc(C(=O)N2CCN(S(=O)(=O)c3ccc(Cl)cc3)CC2)cc1[N+](=O)[O-] | 17.9%
Cc1ccc(S(=O)(=O)N(C)C)cc1NC(=O)COC(=O)c1c(C)noc1C | 63.2% (active)
Nc1cccc(-c2cc(-c3ccccc3)nc(-c3cccc(N)c3)n2)c1 | -6.32%
CCC(CC)NC(=O)CSc1nnc(-c2c[nH]c3ccccc23)o1 | 12.5%
Cc1ccc(C2=NN(C(=O)CSc3nc(N)cc(N)n3)C(c3ccco3)C2)cc1 (configuration not stated) | 22.7%
N#C/C(=C(\O)C(F)(F)F)c1nnc2n1CCCCC2 | 55.4% (active)
COc1cc(/C=N/NC(=O)c2cc(-c3ccccc3C)nc3ccccc23)cc(OC)c1O | 18.6%
Cc1cc(C)c(S(=O)(=O)n2cc(C(C)C(N)C(=O)O)c3ccccc32)c(C)c1 (configuration not stated) | 0.109%
COc1ccccc1/C=N/Nc1nc(C)c(C(C)=O)s1 | 55.9% (active)
Clc1ccc(Nc2ccc3ccccc3n2)cc1 | 5.69%
Clc1ccc2nc(CSc3ccccc3)cn2c1 | 70.2% (active)
CCOC(=O)N1CCN(C(=O)COc2ccc3oc4c(c3c2)CCCC4)CC1 | -4.2%
Cc1ccc(NC(=O)CSc2nc(=O)n(CCN(C)C)c3c2CCCC3)c(C)c1 | -10.7%
O=C(COc1coc(CN2CCN(c3ccccc3)CC2)cc1=O)N1CCc2ccccc21 | 1.05%
O=C1CCCN1C(=O)COc1ccc([N+](=O)[O-])cc1 | -3.27%
Cc1onc(NC(=O)c2ccc([N+](=O)[O-])o2)c1Br | 52.4% (active)
CCc1ccc(C2C(C#N)=C(N)Oc3n[nH]c(CC(=O)OC)c32)cc1 (configuration not stated) | 3.08%
COc1ccc(C2=NN(C(=O)c3cccnc3)C(c3ccccc3)C2)cc1 (configuration not stated) | 4.6%
COc1ccccc1NC(=O)COC(=O)c1ccccc1SCC(=O)N1CCCC1 | -2.69%
N=c1oc2ccccc2cc1C(=O)N/N=C/c1ccccc1 | 22.1%
O=C(CCNC(=O)c1ccc(Br)cc1)Nc1cccc(S(=O)(=O)N2CCCCC2)c1 | 23.3%
